Compound activity: PubChem BioAssay, several laboratories
Sampled rows, rich in hits. Any-hit rate of the full collection: about 1.3%.
COUP-TFII inh – NR2F2 transcriptional activity inhibitors, primary screen, cell-based, luciferase reporter, HEK293T, luminescence; COUP transcription factor 2 (Homo sapiens), P24468; HEK293T NGFI-A luciferase reporter; inhibition, % at 8.6 µM; 0.7% of 370,000 active; AID 686940, 2013;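 active means inhibition above a per-plate cutoff, mean inhibition of test wells between control levels plus 3 SD, cut at about 38% in these data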;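 further: cells cotransfected with COUP-TFII expression vector driving the NGFI-A reporter; 0% = median of COUP-TF2 test wells and 100% = reporter-only cells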
Target sequence (P24468 whole entry, looked up): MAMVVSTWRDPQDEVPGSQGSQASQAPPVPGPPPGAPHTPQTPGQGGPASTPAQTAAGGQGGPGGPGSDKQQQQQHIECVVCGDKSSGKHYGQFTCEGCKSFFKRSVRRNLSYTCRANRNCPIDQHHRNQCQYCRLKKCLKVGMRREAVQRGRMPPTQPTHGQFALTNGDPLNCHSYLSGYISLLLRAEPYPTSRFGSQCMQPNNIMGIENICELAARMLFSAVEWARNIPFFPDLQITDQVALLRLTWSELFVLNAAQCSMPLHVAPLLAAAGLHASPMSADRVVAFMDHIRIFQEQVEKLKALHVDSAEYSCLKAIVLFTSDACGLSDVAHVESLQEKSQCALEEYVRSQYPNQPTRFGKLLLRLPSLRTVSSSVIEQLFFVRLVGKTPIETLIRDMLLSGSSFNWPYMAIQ
Gli-Sufu block – Gli-Sufu pathway antagonists, primary screen, luciferase luminescence, Sufu-KO-LIGHT cells, uHTS; Sufu-KO-LIGHT fibroblasts, Gli luciferase reporter luminescence; inhibition, % at 5 µM; 0.74% of 340,000 active; AID 588413, 2011;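 active means inhibition above about 55%, limit read from the data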;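 further: 0% = DMSO-treated cells and 100% = wells with medium but no cells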
LRH-1 inv ag – LRH-1 (NR5A2) inverse agonists, primary screen, cell-based, luminescence, HEK293T, StAR-luciferase reporter | Nuclear receptor subfamily 5 group A member 2 (Homo sapiens), O00482 | LRH-1 transfected, 24 h | inhibition, % at 3.6 µM | 0.13% of 360,000 active;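 active means inhibition above the mean inhibition of all tested compounds plus 3 SD, cut at about 73% in these data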;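 further: 0% = DMSO wells and 100% = reporter-only cells lacking LRH-1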
SRC1 inh – SRC1 coactivator transcriptional activity inhibitors, primary screen, cell-based, luminescence; Nuclear receptor coactivator 1 (Homo sapiens), Q15788; AID 588354, 2011; 0.12% of 360,000 active; HEK293 GAL4-SRC1 luciferase reporter; inhibition, % at 3.6 µM;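 active means inhibition above the campaign mean plus 3 SD, with each screening campaign given its own cutoff, cut at about 60% in these data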;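 further: 0% = DMSO treated cells and 100% = gossypol at 36 µM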
SRC3 inh – SRC3 coactivator transcriptional activity inhibitors, primary screen, cell-based, luminescence. inhibition, % at 3.6 µM. 0.17% of 360,000 active. HEK293 GAL4-SRC3 luciferase reporter;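 active means inhibition above a per-campaign cutoff, the mean of all compounds plus 3 SD, cut at about 60% in these data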;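 further: 0% = DMSO-treated cells and 100% = gossypol-treated cells at 36 µM; higher means less SRC3-driven luciferase light from the GAL4 reporter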
SRC2 inh – inhibition of GAL4-SRC2 driven luciferase reporter, primary screen, SRC2 inhibitor project, cell-based, luminescence. HEK293 GAL4-SRC2 luciferase reporter. 0.17% of 370,000 active. AID 651957, 2012. Nuclear receptor coactivator 2 (Homo sapiens), Q15596. inhibition, % at 9 µM;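 active means inhibition above the mean inhibition of all tested compounds plus 3 SD, set per campaign, cut at about 52% in these data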;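 further: 0% = DMSO treated cells and 100% = cells given Gossypol at 36 µM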
Gal4-VP16 ctr – Gal4-VP16 luciferase reporter inhibitors, counter-screen for COUP-TFII antagonist project, cell-based, luminescence, HEK293; inhibition, % at 8.5 µM; shares compounds with COUP-TFII inh; 25% of 2,500 active; in the data active means inhibition above about 13%
COUP-TFII conf – NR2F2 transcriptional activity inhibitors, confirmation, cell-based, luciferase reporter, HEK293, triplicate; shares compounds with COUP-TFII inh; HEK293 NGFI-A luciferase reporter, luminescence; inhibition, % at 8.5 µM; 45% of 2,500 active;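 active means mean inhibition over three repeats above a set limit taken from the earlier primary screen, cut at about 38% in these data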;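 further: 100% = cells given the luciferase reporter alone without the COUP-TF2 vector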
* hit, by the source's call; nt = no result given.

SMILES | COUP-TFII inh | Gli-Sufu block | LRH-1 inv ag | SRC1 inh | SRC3 inh | SRC2 inh | Gal4-VP16 ctr | COUP-TFII conf
O=C1CCc2cc(S(=O)(=O)N3CCN(c4ccccc4Cl)CC3)ccc2N1 | 2 | nt | nt | nt | nt | -4 | nt | nt
CC(C)CNc1cccc2c1S(=O)(=O)N(Cc1cn(Cc3ccc(C(F)(F)F)cc3)nn1)Cc1ccccc1O2 | 4 | nt | nt | nt | nt | 8 | nt | nt
C[C@H](c1ccccc1)N1C[C@@H](COCc2ccccc2)Oc2cccc(Oc3ccc(F)cc3)c2S1(=O)=O | -5 | nt | nt | nt | nt | 14 | nt | nt
c1ccc(CN2CCC(N3CCN(Cc4ccc5c(c4)OCO5)CC3)CC2)cc1 | 38* | 5 | 23 | -15 | 5 | 17 | 1 | 8
C=C1C(=O)OC2CC1C(OC(C)=O)CC(C)=CCCC(C)=CCCC2(C)O (centres undefined) | 39* | nt | 46 | 33 | 62* | 44 | 30* | 34
O=C1CCCCC1Sc1nnc(-c2ccc3c(c2)OCO3)o1 (centres undefined) | 64* | -2 | 9 | 43 | 45 | 57* | 22* | 59*
Cc1ccc(C(=O)N2CCN(c3ccc(F)cc3)CC2)cc1S(=O)(=O)N1CCCCC1 | 49* | 25 | 11 | -10 | 30 | 8 | -4 | 26
CCOc1ccc(-c2nc(CSCC(=O)NC3CCN(Cc4ccccc4)CC3)c(C)o2)cc1 | 37 | nt | 23 | -6 | 1 | 41 | nt | nt
CCOC(=O)C1CCN(C(=O)C(C)N(c2ccc(Oc3ccccc3)cc2)S(C)(=O)=O)CC1 (centres undefined) | 45* | 12 | 28 | 7 | 16 | 26 | -3 | 21
COC(=O)[C@H](CC(C)C)N(CCCc1cn(CC2CCCCC2)nn1)S(=O)(=O)c1ccc(F)cc1Br | 14 | nt | nt | nt | nt | 16 | nt | nt
CC(=O)Nc1ccc(Nc2cc(C)nc3c(-c4ccccc4)cnn23)cc1 | 42* | -8 | 16 | 24 | 28 | 37 | -17 | 43*
CCN(CC)S(=O)(=O)c1cccc(NC(=O)Nc2cccc(C(F)(F)F)c2)c1 | 39* | 24 | 35 | 17 | 50 | 15 | -5 | 13
C=CCN=C1NC(c2ccccc2C(F)(F)F)C(C(=O)OC)=C(C)N1Cc1ccc(C(F)(F)F)cc1 (centres undefined) | 8 | nt | nt | nt | nt | 3 | nt | nt
COC(=O)N1C[C@H](OC)[C@H]2C[C@@H]1c1ccccc1O2 | 4 | nt | nt | nt | nt | -51 | nt | nt
CCCCN(CCCNC(=O)c1ccc2c(c1)NC(=O)CN2C)c1ccccc1 | 45* | nt | -15 | 5 | -2 | 13 | 8 | 14
Cc1ccc(Cc2c(-c3ccco3)nc3c4ccccc4ccn23)cc1 | 41* | nt | 38 | 25 | -1 | -18 | -107 | 19
Cc1cc(/C=c2\sc3nc4ccccc4n3c2=O)c(C)n1-c1ccc(C(=O)O)cc1 | 5 | -18 | 0 | 18 | 8 | 12 | nt | nt
O=S(=O)(/C(=C/c1ccc(C(F)(F)F)cc1)c1nc2ccccc2[nH]1)c1ccccc1 | 49* | -18 | 2 | -19 | 55 | 48 | 67* | 62*
CN(C)[C@@H]1CCN(c2cccc3c2S(=O)(=O)N(C2CC2)CCCO3)C1 | -2 | nt | nt | nt | nt | -9 | nt | nt
CCCN(CCC)CCN1C(=O)C2C(C(=O)Nc3ccc(C)cc3)C3C=CC2(O3)C1C(=O)NC1CCCCC1 (centres undefined) | -2 | 16 | 18 | -5 | -2 | 10 | nt | nt
COc1ccc(Nc2nc(N3CCCC3)c3ccccc3n2)cc1 | 22 | 50 | 11 | 7 | 9 | 6 | nt | nt
CCC(=O)N1CCN(c2nc3ccccc3s2)CC1 | -24 | 1 | -118 | -64 | -83 | -48 | nt | nt
COc1ccc(CCNC(=O)c2c(N)[nH]c(C(=O)c3ccccc3)c2-c2ccc(N(C)C)cc2)cc1 | 44* | nt | nt | nt | nt | nt | -20 | 3
CCOC(=O)SC1=N/C(=C\c2ccc(N(C)C)cc2)C(=O)S1 | -10 | -14 | 5 | -16 | 2 | -11 | nt | nt
Cc1ccc(-n2c(Cc3cccs3)nnc2SCC(=O)Nc2ccccc2-c2ccccc2)cc1 | -22 | nt | nt | nt | nt | -23 | nt | nt
SMILES | COUP-TFII inh | Gli-Sufu block | LRH-1 inv ag | SRC1 inh | SRC3 inh | SRC2 inh | Gal4-VP16 ctr | COUP-TFII conf
Cc1ccc(NC(=O)c2cc(S(=O)(=O)NCCC3=CCCCC3)ccc2F)cc1F | 40* | 21 | 28 | 22 | 27 | 21 | 2 | 40*
COc1ccc(N2CCN(S(=O)(=O)c3ccc4c(c3)NC(=O)C(C)S4)CC2)cc1 (centres undefined) | 42* | -5 | 10 | 6 | 4 | 20 | -8 | 11
CCN(CC(=O)Nc1c(F)cccc1F)C(=O)CSCC(=O)Nc1cc(C)on1 | 12 | -11 | -9 | 1 | 15 | 24 | nt | nt
CCC(C)(C)c1ccc(OCCCC[n+]2cccc(C)c2C)c(C(C)(C)CC)c1 | 57* | 85* | 79* | 34 | 65* | -32 | 14* | 60*
Cc1nnc(C)n1/N=C/c1c(O)ccc2ccccc12 | -7 | 3 | 11 | 11 | 14 | 16 | nt | nt
Cc1nnsc1NC(=O)OCc1ccc(C(C)(C)C)cc1 | 56* | 3 | 39 | 6 | 19 | 26 | -8 | 38*
CCNC(=S)N/N=C(\C)c1ccc(N2CCOCC2)cc1 | -8 | 5 | -7 | 3 | 4 | -4 | nt | nt
Cc1nnsc1C(=O)NC1CCCc2c1cnn2-c1cc(F)cc(F)c1 (centres undefined) | 5 | 5 | 0 | 5 | 5 | -7 | nt | nt
CCOc1cc(CNc2ccc3c(c2)OCCO3)cc(Br)c1OC | 51* | 0 | 62 | 48 | 47 | 48 | -27 | 38*
Nc1ccc(-c2ncc(-c3ccccc3)o2)cc1 | 79* | 24 | 34 | 21 | 15 | 80* | 72* | 62*
CCOc1ccc(C(=O)O/N=C(\N)c2ccccn2)cc1 | 81* | 21 | 29 | 17 | 39 | 65* | -93 | -4
COC(=O)c1ccc(COc2cccc3c2CCN(Cc2ccccc2)C3=O)o1 | 18 | 1 | 14 | -21 | -5 | 1 | nt | nt
O=C(Sc1cccc2cccnc12)c1ccc(F)cc1 | 43* | nt | nt | nt | nt | -10 | 47* | 44*
